Experimental data taken from ChEMBL document CHEMBL4296182, “CO-ADD screening of NIH NCI Diversity Set V”.
For part of these data: Potency and affinity values are given separately.

What was measured:
Staphylococcus aureus = assay: Antibacterial activity against Staphylococcus aureus MRSA ATCC 43300 (CO-ADD:GP_020); MIC in CAMBH media using NBS plates, by Resazurin F(560/590); type: functional; settings: Concentration 20 uM, ASSAY_TEST Inhibition of Bacterial Growth, detection method Resazurin, Fluorescence (ex560/em590), MEDIA CAMHB, plate type 384well, CORNING #3640, time 18 hr
Acinetobacter baumannii = assay: Antibacterial activity against Acinetobacter baumannii ATCC 19606 (CO-ADD:GN_034); MIC in CAMBH media using NBS plates, by Resazurin F(560/590); type: functional; settings: Concentration 20 uM, ASSAY_TEST Inhibition of Bacterial Growth, detection method Resazurin, Fluorescence (ex560/em590), MEDIA CAMHB, plate type 384well, CORNING #3640, time 18 hr
Escherichia coli = assay: Antibacterial activity against Escherichia coli ATCC 25922 (CO-ADD:GN_001); MIC in CAMBH media using NBS plates, by Resazurin F(560/590); type: functional; settings: Concentration 20 uM, ASSAY_TEST Inhibition of Bacterial Growth, detection method Resazurin, Fluorescence (ex560/em590), MEDIA CAMHB, plate type 384well, CORNING #3640, time 18 hr
Klebsiella pneumoniae = settings: Concentration 20 uM; ASSAY_TEST Inhibition of Bacterial Growth; detection method Absorption (OD600); MEDIA CAMHB; plate type 384well; NBS; CORNING #3640; time 18 hr
Candida albicans = settings: 20 µM
Cryptococcus neoformans = settings: Concentration 20 uM; ASSAY_TEST Inhibition of Fungal Growth; detection method Resazurin; Absorption (OD600-OD570); plate type 384well; NBS; CORNING #3640

SMILES	Inhibition (Staphylococcus aureus)	Inhibition (Acinetobacter baumannii)	Inhibition (Escherichia coli)	Inhibition (Klebsiella pneumoniae)	Inhibition (Candida albicans)	Inhibition (Cryptococcus neoformans)
CC1(C)CC[C@]2(C(=O)n3ccnc3)CC[C@]3(C)[C@H](C(=O)C=C4[C@@]5(C)C=C(C#N)C(=O)C(C)(C)[C@@H]5CC[C@]43C)[C@@H]2C1	-14.27%	-18.52%	7.42%	10.75%	4.81%	-0.45%
S=C(SCc1cc(Cl)cc2c1OCOC2)N1CCSCC1	8.1%	-7.54%	10.68%	22.79%	13.5%	0.8%
Clc1nc2nc3n(c2nc1Cl)CCC3	9.08%	6.51%	0.57%	2.17%	3.01%	-9.39%
COc1ccc2c3c([nH]c2c1)[C@H]1C[C@H]2[C@H](C[C@@H](O)[C@H](OC)[C@H]2C(=O)O)CN1CC3	6.35%	2.79%	-2.06%	4.58%	-1.6%	-3.05%
Cc1cc(N2CCOCC2)nc(N2CCOCC2)n1	0.14%	-0.73%	6.71%	4.64%	1.08%	-7.95%
Oc1ccccc1-c1nnco1 [FENADIAZOLE]	4.3%	-3.75%	4.12%	8.02%	0.92%	-7.26%
O=C1OCC/C1=C\c1ccc(O)cc1	-0.41%	-7.68%	4.86%	11.2%	3.18%	0.19%
CN1CCC(=C2c3ccccc3C(O)c3ccccc32)CC1 (centres undefined)	1.61%	-19.91%	15.16%	2.29%	0.03%	-16.59%
NS(=O)(=O)c1ccc(/N=N/c2ccc(O)[nH]c2=O)cc1	-4.07%	-21.96%	14.83%	2.74%	3.25%	-15.42%
O=C1OCC/C1=C\c1ccc2c(c1)OCO2	9.07%	-7.38%	9.99%	4.4%	3.83%	0.17%
Nc1n[nH]c(Nc2ccccc2)n1	19.31%	2.24%	12.19%	2.99%	-0.65%	-7.66%
CCC(C)(C)c1ccc(Oc2cccc(C(=O)O)c2)cc1	-8.99%	14.6%	-8.34%	17.33%	8.87%	-6.24%
Cn1c2c(sc1=O)CCC2	14.81%	-10.92%	5.93%	16.07%	2.06%	-0.94%
O=C(Nc1ccc(Cl)cc1)c1cc2c(cc1O)[nH]c1ccccc12	-1.15%	-12.34%	2.48%	13.56%	8.44%	-5.53%
Cl.Nc1ncnc2c(C3OC(CO)C(O)C3O)c[nH]c12 (centres undefined)	3.2%	11.32%	-11.86%	9.96%	2.09%	-0.14%
O=c1[nH]c2c(cnn2-c2ccc(Cl)cc2)c(=O)n1-c1cccc(Cl)c1	5.86%	6.48%	-10.38%	28.41%	2.46%	-10.88%
O=C(COc1cc(Cl)c(Cl)cc1Cl)Nc1ccc([N+](=O)[O-])cc1Cl	25.16%	-3.59%	13.57%	15.89%	2.39%	1.18%
Cc1cc(NC(=O)c2ccccc2)nc(C)n1	8.84%	-8.03%	12.79%	3.38%	0.88%	-15.88%
O=C(NCc1ccco1)Nc1cccc([N+](=O)[O-])c1	14.39%	8.34%	-1.12%	10.94%	3.5%	-10.49%
CC(=O)Nc1nc(C)c(CCCOc2ccc([N+](=O)[O-])cc2)c(O)n1	4.87%	9.03%	5.24%	2.35%	3.22%	-1.34%
Cc1cccc(N=C(S)Nc2cccc(C)n2)n1	2.02%	12.82%	3.58%	8.62%	3.4%	-9.05%
Nc1ccccc1SC1CC(=O)N(c2ccc(Cl)c(Cl)c2)C1=O (centres undefined)	1.48%	12.22%	0.8%	8.81%	8.62%	-1.72%
C(=N\N=c1/nnn(Cc2ccccc2)[nH]1)/c1ccccc1	11.96%	-3.55%	3.73%	9.14%	6.47%	-8.48%
O=[N+]([O-])c1cccnc1Oc1cc(Cl)c(Cl)cc1Cl	13.29%	1.57%	1.62%	4.9%	1.25%	-4.41%
C[C@@H]1C[C@H]2OC(=O)[C@@]3(C)CCC[C@@](C)([C@@H]23)[C@@]1(O)CCc1ccoc1	-8.43%	-3.35%	-14.05%	4.6%	-0.12%	-1.32%

SMILES	Inhibition (Staphylococcus aureus)	Inhibition (Acinetobacter baumannii)	Inhibition (Escherichia coli)	Inhibition (Klebsiella pneumoniae)	Inhibition (Candida albicans)	Inhibition (Cryptococcus neoformans)
Cc1ccc(-c2cssc2=S)cc1	-26.91%	-10.22%	-20.59%	2.16%	13.1%	11.55%
Cc1[nH]c(=O)n(C(C)C)c(=O)c1Br	12.85%	-11.08%	12.66%	5.3%	0.37%	-6.73%
CC(=O)Nc1ccc(OCCOc2ccc([N+](=O)[O-])cc2)cc1	16.53%	7.01%	2.93%	10.72%	-1.95%	-16.57%
CCCCN1CCN=C1S	9.78%	-11.78%	10.98%	14.43%	-2.77%	-2.57%
c1ccc(-n2nnnc2-c2cccc3ccccc23)cc1	11.74%	8.55%	-5.59%	3.86%	8.07%	-9.54%
NC(=O)Cc1ccc2c(c1)[nH]c1ccccc12	5.19%	-14.3%	7.64%	6.47%	5.86%	-8.43%
CC1(C)CCCC2(C)C(OCCO)=CC(=O)C=C12 (centres undefined)	7.52%	8.39%	0.39%	20.08%	2.7%	-10.94%
O=C(CCl)NC1(C(=O)O)CCCC1	-0.81%	16.39%	-6.53%	9.23%	6.58%	-2.6%
COC(=O)c1ccccc1NCCO	-8.89%	2.46%	10.44%	7.33%	-0.42%	-9.6%
CC(C)n1cnc2c(S)ncnc21	14.01%	-16.92%	12.98%	11.21%	2.47%	-6.64%
Cc1cc(NC(=O)Nc2cc(Cl)ccc2C)no1	-16.99%	4.24%	-3.34%	4.74%	19.4%	-2.52%
CC12C(=O)N(c3nccs3)C(=O)C1(C)C1CCC2O1 (centres undefined)	6.57%	6.5%	7.81%	14.08%	2.65%	-13.24%
CC1=NN(c2ccccc2)C(=O)C1/N=N/c1ccc(S(N)(=O)=O)cc1 (centres undefined)	-7.63%	9.06%	7.33%	5.84%	11.2%	-4.3%
O=CN/C=C\c1cc(O)ccc1O	-18.33%	-7.5%	-8.61%	6.52%	4.27%	7.81%
C/C(=N\NC(N)=O)c1ccc(Cl)c(-n2cccc2)c1	16.93%	-8.65%	6.19%	13.36%	4.13%	-10.07%
O=C1Cc2cccc(O)c(=O)c2C(=O)O1	18.22%	9.21%	9.09%	8.59%	1.02%	-4.33%
O=C(O)C1C2OC3C(OC(=O)C31)C2Br (centres undefined)	25.96%	9.29%	24.67%	4%	4.3%	11.09%
O=C1c2cccc(Oc3ccccc3)c2C(=O)c2cccc(Oc3ccccc3)c21	12.36%	6.18%	-1.53%	10.6%	2.19%	-5.27%
CC(=O)/C=C(\C)Nc1ccccc1O	8.26%	-10.28%	7.16%	26.72%	1.01%	2.5%
COc1c(/C=N/NC(N)=O)c(OC)c(OC)c2c1CCO2	5.41%	0.63%	-9.64%	15.41%	4.39%	14.65%
CC1(C)CC2(C)OC2C2(C1)N=N/C(=N/c1ccccc1)O2 (centres undefined)	27.69%	-0.3%	4.99%	7.34%	-0.47%	-10.74%
CN(C)c1ccc(C(c2ccc(N(C)C)cc2)c2ccc([N+](=O)[O-])cc2)cc1	15.85%	11.72%	-1.1%	17.42%	2.89%	-7.55%
c1ccc2nc(NN=C3CCCCC3)ccc2c1	9.39%	-16.84%	10.6%	9.11%	3.78%	-6.92%
CCOc1ccc(/C=C2\NC(=S)NC2=O)cc1	4.57%	-5.71%	-3.24%	22.87%	0.92%	-6.77%
